# GDH-TPI counter-1 – GDH-TPI coupled enzyme inhibition counter-screen; GDH-TPI coupled enzyme counterscreen, NADH absorbance; inhibition, % at 4.8 µM; 360,000 tested, 1.2% active; AID 588335; in the data active = inhibition above about 30%;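 note: 0% = DMSO wells and 100% = wells lacking the enzyme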
# FBA Mtb inh – inhibitors of M. tuberculosis fructose-bisphosphate aldolase. 360,000 tested, 2.3% active. P9WQA3. inhibition, % at 1 µM. purified M. tuberculosis FBA, fluorescence read-out;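 note: 0% = vehicle and 100% = reference inhibitor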
# Target sequence (P9WQA3 whole entry, looked up): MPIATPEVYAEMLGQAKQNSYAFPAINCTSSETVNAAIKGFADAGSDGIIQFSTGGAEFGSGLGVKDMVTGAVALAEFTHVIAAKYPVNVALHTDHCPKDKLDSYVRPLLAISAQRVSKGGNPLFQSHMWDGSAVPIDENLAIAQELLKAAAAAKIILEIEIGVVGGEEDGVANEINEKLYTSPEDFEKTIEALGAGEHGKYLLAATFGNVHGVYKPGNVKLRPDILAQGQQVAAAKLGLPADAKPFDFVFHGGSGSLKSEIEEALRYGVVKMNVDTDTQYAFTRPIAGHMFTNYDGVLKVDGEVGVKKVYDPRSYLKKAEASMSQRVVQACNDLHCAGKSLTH
# FadD28 FP inh – blocks FadD28 binding to the bisubstrate probe. fluorescence polarization. inhibition, % at 12.5 µM. 360,000 tested, 0.22% active; in the data active = inhibition above about 8.5%, passing the limit was not always enough
# BioA inh – inhibitors of Mycobacterium tuberculosis BioA enzyme | purified M. tuberculosis BioA enzyme, plate reader | 360,000 tested, 0.096% active | inhibition, % at 9.99 µM | AID 602481; in the data active = inhibition above about 40%
# SARS 3CLpro inh – SARS-CoV 3CLpro protease inhibition; P0C6X7; recombinant SARS-CoV 3CLpro, quenched FRET peptide cleavage; inhibition, % at 6 µM; 290,000 tested, 0.14% active; AID 1706; in the data active = inhibition above about 12%
# Mtb FBA confirm – Mtb FBA inhibition, confirmed; shares compounds with FBA Mtb inh; purified M. tuberculosis FBA, fluorescence read-out; inhibition, % at 1 µM; 5,600 tested, 78% active; AID 651616;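 note: 0% = vehicle wells and 100% = reference inhibitor wells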
# GDH-TPI counter-2 – inhibits GDH-TPI coupling enzymes, flagging Mtb FBA hits; shares compounds with FBA Mtb inh; GDH-TPI coupled enzyme counterscreen, fluorescence; inhibition, % at 1 µM; 5,600 tested, 81% active; AID 652141; in the data active = inhibition above about 10%
# GDH-TPI DR – inhibits GDH-TPI coupling enzymes in dose response; shares compounds with FBA Mtb inh; GDH-TPI coupled enzyme assay, fluorescence, artifact counterscreen; IC50, µM; 170 tested, 79% active; AID 652145; call rule not given here
# * = called active by the depositor; ? = inconclusive; · = no result shown; + = active, no number. This is a sample that favours compounds with a hit; in the whole collection about 3.1% have one here. Cut-off read from the data, not from the text of the source, unless noted: active = inhibition above about 27%; inactive = the rest.
SMILES,GDH-TPI counter-1,FBA Mtb inh,FadD28 FP inh,BioA inh,SARS 3CLpro inh,Mtb FBA confirm,GDH-TPI counter-2,others
Cc1nc2ccccc2c(=O)n1CCc1ccccc1,-2.5,2.2,-1.3,1.1,-3.4,·,·,
CCOC(=O)COc1c(OC)cc(Cl)cc1C1Nc2ccccc2C(=O)N1c1cccc(C)c1 (configuration not stated),0.8,17.5,-1.0,-0.3,8.2,·,·,
CCOP(=O)(c1ccccc1)c1nc(-c2ccccc2C)oc1N1CCCCC1 (configuration not stated),·,·,·,·,2.3,·,·,
O=C1c2nc3cc(-c4ccco4)[nH]n3c(=O)c2CN1Cc1ccccc1,-0.8,97.2*,1.9,0.5,-1.0,104.2*,67.1*,
O=C1CCS/C(=N\N=C\c2ccc(Cl)cc2Cl)N1,10.9,-2.5,-4.0,·,3.1,·,·,
C[C@H](CO)N1C[C@H](C)[C@@H](CN(C)C(=O)c2ccccn2)Oc2cc(C#CC3CC3)ccc2S1(=O)=O,·,·,·,1.7,·,·,·,
Nc1c(C(=O)Nc2ccccc2)c2nc3ccccc3nc2n1CCCN1CCOCC1,11.7,5.4,-27.2,-0.1,2.4,·,·,
Cc1nn(C)c(C(=O)N/N=C/c2ccncc2)c1Cl,-3.8,-1.8,-3.3,6.8,1.4,·,·,
c1ccc(CCNCc2cccnc2)cc1,3.5,-0.1,-3.5,0.1,-1.7,·,·,
COc1ccc(NS(=O)(=O)c2ccc(S(=O)(=O)N3CCOCC3)cc2)cc1,1.2,45.2*,-2.4,1.7,0.1,148.6*,102.3*,
CN(C)CCN(Cc1cc2cc3c(cc2[nH]c1=O)OCO3)C(=S)NCC1CCCO1 (configuration not stated),21.7,50.3*,-0.1,·,-3.8,-0.5,-3.9,
C=CCn1c(-c2cc3c(s2)CCC(CC)C3)n[nH]c1=S (configuration not stated),-0.9,84.2*,-1.2,·,2.9,170.1*,136.7*,
CCCSc1nnc(NC(=O)CSc2sc3c(O)cc(=O)[nH]c3c2C#N)s1,-3.1,92.7*,15.8*,-1.4,-6.5,12.0,-1.1,GDH-TPI DR=>10
Fc1ccc2[nH]c3c(Cl)ncnc3c2c1,0.3,40.2*,-2.0,·,0.1,163.7*,157.9*,
Nc1ccccc1-c1nc2ccccc2s1,6.2,51.2*,-0.3,-0.6,0.4,196.8*,146.8*,
CCCN1C[C@H](C)[C@@H](OC)CN(C)C(=O)c2cc(NC(=O)Nc3ccccc3F)ccc2OC[C@@H]1C,·,·,·,-3.3,·,·,·,
Cc1cccn2c(=O)c3cc(C(=O)NCC4CCCO4)c(=N)n(CCc4ccccc4)c3nc12 (configuration not stated),-5.5,108.7*,-0.3,1.5,-8.1,75.7*,63.6*,
O=C(O)c1[nH]c2ccccc2c1NS(=O)(=O)Cc1ccccc1,8.2,60.5*,0.4,0.5,5.2,+,174.4*,
C[C@H](CO)N1C[C@H](C)[C@H](CN(C)S(=O)(=O)c2ccc(F)cc2)OCCCC[C@H](C)Oc2ccc(NC(=O)Nc3ccc(F)cc3)cc2C1=O,·,·,·,-1.1,·,·,·,
Cc1nc2ccccn2c1-c1nnco1,3.0,35.6*,0.1,0.3,-1.8,4.7,-3.6,
CCOC(=O)c1c(C)n(-c2ccc(F)cc2)c2ccc(O)cc12,-2.8,35.0*,-1.8,-1.3,-2.3,43.7*,24.4*,
CC(=O)Nc1cc2c(ccc3ccccc32)oc1=O,11.4,104.8*,1.0,·,-1.3,69.2*,62.9*,
Cc1c(OCC(=O)NC(Cc2ccc(Cl)cc2)C(=O)O)ccc2c(-c3ccccc3)cc(=O)oc12 (configuration not stated),17.6,3.9,-3.4,1.5,8.6,·,·,
CCCCCCSc1cccc(-c2nc3cc(C)ccn3c2NCc2ccccc2)c1,18.7,27.8*,-1.6,-1.6,·,121.6*,104.4*,
C[C@@H]1CCCCO[C@@H](CN(C)S(C)(=O)=O)[C@@H](C)CN([C@H](C)CO)C(=O)c2cc(NS(=O)(=O)c3cccs3)ccc2O1,·,·,·,16.3,·,·,·,
SMILES,GDH-TPI counter-1,FBA Mtb inh,FadD28 FP inh,BioA inh,SARS 3CLpro inh,Mtb FBA confirm,GDH-TPI counter-2,others
COc1ccc(S(=O)(=O)N[C@H]2CC[C@H](CCNC(=O)c3ccccc3F)O[C@H]2CO)cc1,·,·,·,1.5,·,·,·,
CN(C)c1cccc(C(=O)OCc2cc(=O)oc3cc(O)ccc23)c1,12.1,54.6*,4.0,-0.7,-5.0,+,+,
CCOc1ccc(-n2nc(C(=O)NCCOC)c3ccccc3c2=O)cc1,5.8,67.5*,-0.1,2.4,-3.3,+,191.1*,
O=C(C[C@H]1CC[C@@H](NC(=O)C2CCOCC2)[C@H](CO)O1)NCc1ccccc1Cl,·,·,·,-0.1,·,·,·,
C[C@H]1CN([C@@H](C)CO)S(=O)(=O)c2ccc(-c3cncnc3)cc2O[C@@H]1CN(C)C(=O)Cc1ccccc1,·,·,·,1.9,·,·,·,
COc1ccc(C(=O)COc2ccc3ccc(=O)oc3c2)c(OC)c1,13.1,25.4,-1.1,1.8,-2.4,·,·,
COc1ccc2oc(C(=O)OCC(=O)N3CCCCC3)c(C)c2c1,3.5,37.5*,-1.9,-0.7,·,125.2*,113.1*,
COc1cc(OC)c(/C=N/NC(=O)c2ccncc2)cc1Br,22.7,-0.5,-8.1,·,-2.7,·,·,
NC(=O)C1CCN(C(=O)COc2ccc3ccc(=O)oc3c2)CC1,14.7,30.1*,0.3,?,1.2,1.8,-3.5,
COc1ccc(-c2ccc(C(=O)NCc3ccncc3)c3occc23)c(C)c1,-8.0,110.6*,-21.9,4.1,·,+,+,
COCC#Cc1cnc2c(c1)C(=O)N([C@@H](C)CO)C[C@H](C)[C@@H](CN(C)C(=O)c1ccc3c(c1)OCO3)O2,·,·,·,-0.6,·,·,·,
Cn1ccc2c(-c3ccc4c(c3)OCCO4)cc3c(c21)C1CCC3O1 (configuration not stated),·,109.0*,2.4,1.3,·,1.0,-4.3,
CCc1cc(=O)oc2cc(C)cc(OCC(=O)N[C@@H](CSCc3ccccc3)C(=O)O)c12,-2.0,36.8*,-3.3,0.8,4.1,+,162.1*,
N#Cc1c(-c2ccc(Br)cc2)cc(-c2cccnc2)nc1N,10.0,28.8*,-1.3,·,-1.9,16.6,2.7,GDH-TPI DR=>10
CC(C)(C)c1ccc2c(c1)OC(C(=O)N/N=C\c1ccccn1)CO2 (configuration not stated),8.8,-1.4,-2.1,·,0.6,·,·,
c1csc(-c2nc3ccccc3s2)c1,7.3,39.4*,-1.0,0.6,3.1,-1.4,-3.4,
C[C@@H]1CN([C@@H](C)CO)C(=O)c2cc(NC(=O)CCC(F)(F)F)ccc2O[C@@H](C)CCCCO[C@H]1CN(C)S(=O)(=O)c1ccc(F)cc1,·,·,·,-4.9,·,·,·,
Nc1nccnc1C(=O)OCC(=O)NC1CCCc2ccccc21 (configuration not stated),5.3,94.8*,-3.3,-0.4,·,109.5*,96.8*,
COc1ccc(CNC(=O)C[C@@H]2C[C@H]3c4cc(NC(=O)CN(C)C)ccc4O[C@H]3[C@H](CO)O2)cc1,·,·,·,-1.9,·,·,·,
CC(C)Cn1cc(C(=O)N2CCOCC2)c2c3ccccc3n(C)c2c1=O,5.4,40.6*,1.0,-0.2,-6.2,42.5*,25.8*,
C[C@H](CO)N1C[C@H](C)[C@H](CN(C)S(=O)(=O)c2ccc(Cl)cc2)Oc2ccc(NC(=O)CCCN(C)C)cc2CC1=O,·,·,·,-1.6,·,·,·,

# Screening data as filed in PubChem.
